Active and inactive are the calls of the source.
How the values were obtained:
[1] = system: Plasmodium falciparum Sir2 (PF13_0152, Sir2A); test: pfSir2 binders on small-molecule microarrays, primary screen, biochemical, small-molecule microarray, 635 nm fluorescence (AID 1098); details: small-molecule microarray binding, fluorescence 635 nm; higher = more signal;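 also: score merges spot fluorescence intensity with its signal-to-noise ratio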
[2] = small-molecule microarray binders of probe aDKK1, primary screen, biochemical, biotinylated probe, 635/667 nm fluorescence (AID 1099); details: higher = more signal;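 also: score merges 667nm spot fluorescence with signal to noise across triplicate slides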
[3] = small-molecule microarray binders of probe aCHRDL2, primary screen, biochemical, biotinylated probe, 635/667 nm fluorescence (AID 1100); details: higher = more signal
[4] = splicing luciferase reporter signal modulators, primary screen, spliceosome inhibition project, cell-based, HEK293, splice +/- reporter (AID 1101); details: luminescence, 24 h, higher = more signal, called active from +8 up or from −8 down;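 also: HEK293 cells carrying a splicing-competent luciferase reporter gene; test concentration not given here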
[5] = target: Fibroblast growth factor 10 (Homo sapiens) (UniProt O15520); test: FGF10 binders on small-molecule microarrays, primary screen, biochemical, small-molecule microarray, 635 nm fluorescence (AID 1102); details: FGF10 binding, fluorescence 635 nm, higher = more signal
Sequence of Fibroblast growth factor 10 (Homo sapiens) (O15520 whole entry, looked up): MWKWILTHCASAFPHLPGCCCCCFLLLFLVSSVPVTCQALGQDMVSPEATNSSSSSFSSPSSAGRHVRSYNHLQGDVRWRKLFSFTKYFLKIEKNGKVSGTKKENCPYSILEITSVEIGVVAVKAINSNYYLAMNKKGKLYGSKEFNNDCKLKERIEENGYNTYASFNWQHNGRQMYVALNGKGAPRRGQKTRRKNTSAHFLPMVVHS

[6] = system: glycogen synthase kinase-3 (GSK3A per assay name; protocol says GSK3B); test: GSK3 binders on small-molecule microarrays, primary screen, biochemical, small-molecule microarray, 635 nm fluorescence, GSK3A (AID 1103); details: small-molecule microarray binding, fluorescence 635 nm; higher = more signal; also: the record names both GSK3A and GSK3B
[7] = target: Epidermal growth factor receptor (Homo sapiens) (UniProt P00533); test: EGFR binders on small-molecule microarrays, primary screen, biochemical, small-molecule microarray, 635 nm fluorescence (AID 1104); details: EGFR binding, higher = more signal;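 also: score merges 667 nm emission intensity with spot signal to noise over triplicate slides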
Sequence of Epidermal growth factor receptor (Homo sapiens) (P00533 whole entry, looked up): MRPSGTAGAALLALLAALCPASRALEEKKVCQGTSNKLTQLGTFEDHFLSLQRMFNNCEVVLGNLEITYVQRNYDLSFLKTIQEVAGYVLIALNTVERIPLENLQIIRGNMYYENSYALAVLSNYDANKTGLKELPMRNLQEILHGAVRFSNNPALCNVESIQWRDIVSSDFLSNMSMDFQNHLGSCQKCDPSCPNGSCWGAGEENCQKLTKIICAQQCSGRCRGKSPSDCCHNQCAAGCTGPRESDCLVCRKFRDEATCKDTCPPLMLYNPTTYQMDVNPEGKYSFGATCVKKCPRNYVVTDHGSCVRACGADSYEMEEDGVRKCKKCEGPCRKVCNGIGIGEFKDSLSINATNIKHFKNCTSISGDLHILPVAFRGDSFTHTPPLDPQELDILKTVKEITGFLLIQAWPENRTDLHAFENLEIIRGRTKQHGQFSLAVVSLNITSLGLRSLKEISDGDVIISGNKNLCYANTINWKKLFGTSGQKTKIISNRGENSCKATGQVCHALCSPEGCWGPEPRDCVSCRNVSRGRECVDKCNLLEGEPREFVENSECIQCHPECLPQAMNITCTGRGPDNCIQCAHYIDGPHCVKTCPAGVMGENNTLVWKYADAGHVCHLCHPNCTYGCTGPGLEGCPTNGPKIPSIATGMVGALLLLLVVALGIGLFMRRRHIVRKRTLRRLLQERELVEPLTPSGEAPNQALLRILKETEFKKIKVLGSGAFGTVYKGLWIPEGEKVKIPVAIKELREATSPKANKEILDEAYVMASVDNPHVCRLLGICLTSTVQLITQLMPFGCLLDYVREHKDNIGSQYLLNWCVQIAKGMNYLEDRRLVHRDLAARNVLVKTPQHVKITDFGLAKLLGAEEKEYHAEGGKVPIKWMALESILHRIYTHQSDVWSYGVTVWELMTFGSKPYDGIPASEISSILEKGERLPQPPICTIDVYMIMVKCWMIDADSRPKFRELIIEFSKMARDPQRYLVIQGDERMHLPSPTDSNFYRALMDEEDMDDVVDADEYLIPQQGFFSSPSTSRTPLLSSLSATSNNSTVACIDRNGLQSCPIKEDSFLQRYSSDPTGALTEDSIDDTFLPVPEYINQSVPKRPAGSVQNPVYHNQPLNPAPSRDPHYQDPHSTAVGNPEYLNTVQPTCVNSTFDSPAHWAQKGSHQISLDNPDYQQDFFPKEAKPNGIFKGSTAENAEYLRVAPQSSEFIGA

[8] = target: Follistatin-related protein 3 (Homo sapiens) (UniProt O95633); test: FSTL3 binders on small-molecule microarrays, primary screen, biochemical, small-molecule microarray, 635 nm fluorescence (AID 1105); details: FSTL3 binding, higher = more signal;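 also: score merges emission near 667 nm and signal to noise per printed spot across three slides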
Sequence of Follistatin-related protein 3 (Homo sapiens) (O95633 whole entry, looked up): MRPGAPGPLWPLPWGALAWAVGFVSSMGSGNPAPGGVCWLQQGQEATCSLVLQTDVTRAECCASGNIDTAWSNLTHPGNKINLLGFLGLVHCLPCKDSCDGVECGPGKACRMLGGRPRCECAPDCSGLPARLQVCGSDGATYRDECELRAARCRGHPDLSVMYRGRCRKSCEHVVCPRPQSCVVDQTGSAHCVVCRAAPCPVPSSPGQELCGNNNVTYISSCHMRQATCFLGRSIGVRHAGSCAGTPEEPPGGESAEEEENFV

[9] = target: Dickkopf-related protein 1 (Homo sapiens) (UniProt O94907); test: DKK1 binders on small-molecule microarrays, primary screen, biochemical, small-molecule microarray, 635 nm fluorescence scan (AID 1106); details: DKK1 binding, higher = more signal;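 also: score merges emission near 667 nm with signal to noise over three replicate slides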
Sequence of Dickkopf-related protein 1 (Homo sapiens) (O94907 whole entry, looked up): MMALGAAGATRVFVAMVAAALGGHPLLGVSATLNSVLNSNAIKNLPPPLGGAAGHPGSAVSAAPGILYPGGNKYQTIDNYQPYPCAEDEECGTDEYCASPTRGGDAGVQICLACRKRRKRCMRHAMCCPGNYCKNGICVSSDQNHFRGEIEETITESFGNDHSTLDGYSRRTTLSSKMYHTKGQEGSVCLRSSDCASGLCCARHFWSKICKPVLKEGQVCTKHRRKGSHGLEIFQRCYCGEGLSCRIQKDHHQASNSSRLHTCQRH

[10] = system: Inhibin beta A chain (activin A); test: INHBA (activin A) binders on microarrays, primary screen, biochemical, small-molecule microarray, 635 nm fluorescence scan (AID 1107); details: small-molecule microarray binding, higher = more signal;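 also: mouse activin A protein probed at 4.33 µg/mL on printed slides; score merges bound-protein fluorescence near 667 nm with spot signal-to-noise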
[11] = system: Human papillomavirus type 1a protein E7 (residues 44-93); test: HPV1a E7 fragment binders on microarrays, primary screen, biochemical, small-molecule microarray, residues 44-93, 635 nm fluorescence (AID 1108); details: small-molecule microarray binding, fluorescence 635 nm; higher = more signal;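 also: E7 fragment applied at 1 µg/mL in TBST for 1 h at 4 C; score combines spot fluorescence with its signal to noise ratio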
[12] = modulators of HCV replicon luciferase signal, primary screen, HCV replication inhibitor project, Huh7 cells, luciferase reporter (AID 1109); details: 48 h, higher = more signal;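 also: huh7 hepatoma cells harbouring a luciferase neomycin HCV replicon reporter; luciferase luminescence as measure of HCV replicon replication; test concentration not given here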
[13] = target: Left-right determination factor 2 (Homo sapiens) (UniProt O00292); test: LEFTY2 binders on small-molecule microarrays, primary screen, biochemical, small-molecule microarray, 635 nm fluorescence scan (AID 1110); details: LEFTY2 binding, higher = more signal
Sequence of Left-right determination factor 2 (Homo sapiens) (O00292 whole entry, looked up): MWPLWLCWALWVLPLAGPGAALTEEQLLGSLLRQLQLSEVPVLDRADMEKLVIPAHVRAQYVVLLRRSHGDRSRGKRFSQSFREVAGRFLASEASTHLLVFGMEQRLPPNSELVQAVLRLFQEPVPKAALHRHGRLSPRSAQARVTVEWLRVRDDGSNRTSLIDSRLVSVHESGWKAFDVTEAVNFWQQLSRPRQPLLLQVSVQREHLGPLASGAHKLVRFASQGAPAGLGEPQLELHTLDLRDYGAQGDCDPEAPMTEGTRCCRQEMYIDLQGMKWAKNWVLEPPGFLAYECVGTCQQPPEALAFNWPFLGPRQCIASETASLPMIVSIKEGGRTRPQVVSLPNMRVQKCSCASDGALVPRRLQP

[14] = target: Calmodulin-1 (Homo sapiens) (UniProt P0DP23); test: CALM1 binders on microarrays, EGTA buffer, profiling panel, biochemical, small-molecule microarray, Cy5-labelled CALM1 (AID 1111); details: Cy5-CALM1 binding fluorescence, higher = more signal;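 also: labelled calmodulin applied in Tris saline Tween buffer holding calcium plus EGTA and DTT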
[15] = target: Calmodulin-1 (Homo sapiens) (UniProt P0DP23); test: calcium-bound CALM1 binders on microarrays, profiling panel, artefact control for SMM control-protein annotation, biochemical, small-molecule microarray, Cy5-labelled CALM1, plus calcium (AID 1112); details: Cy5-CALM1 binding fluorescence, higher = more signal;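 also: score merges spot fluorescence with signal to noise from triplicate slides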
[16] = small-molecule microarray binders of probe aWnt5a, primary screen, biochemical, biotinylated probe, 635/667 nm fluorescence (AID 1113); details: higher = more signal;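 also: score merges 667 nm fluorescence intensity with signal-to-noise per printed feature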
[17] = small-molecule microarray binders of probe aShh, primary screen, biochemical, biotinylated probe, 635/667 nm fluorescence (AID 1114); details: higher = more signal;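 also: probe is biotin-labelled aShh protein from a stem cell growth factor screen; measures binding of labelled protein to compounds printed on the slide; score merges feature fluorescence at 667 nm with signal-to-noise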
[18] = small-molecule microarray binders of probe aNog, primary screen, biochemical, biotinylated probe, 635/667 nm fluorescence (AID 1115); details: higher = more signal;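 also: probe is biotinylated aNog protein used at 0.15 µg/mL for 1 h at 4 C; z-score combines 667 nm fluorescence of each spot with its signal to noise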
[19] = target: Torsin-1A-interacting protein 1 (Homo sapiens) (UniProt Q5JTV8); test: LAP1 binders from COS7 cell lysate, primary screen, small-molecule microarray, 635/667 nm fluorescence (AID 1116); details: COS7-hLAP1 lysate binding, 635 nm fluorescence, higher = more signal
Sequence of Torsin-1A-interacting protein 1 (Homo sapiens) (Q5JTV8 whole entry, looked up): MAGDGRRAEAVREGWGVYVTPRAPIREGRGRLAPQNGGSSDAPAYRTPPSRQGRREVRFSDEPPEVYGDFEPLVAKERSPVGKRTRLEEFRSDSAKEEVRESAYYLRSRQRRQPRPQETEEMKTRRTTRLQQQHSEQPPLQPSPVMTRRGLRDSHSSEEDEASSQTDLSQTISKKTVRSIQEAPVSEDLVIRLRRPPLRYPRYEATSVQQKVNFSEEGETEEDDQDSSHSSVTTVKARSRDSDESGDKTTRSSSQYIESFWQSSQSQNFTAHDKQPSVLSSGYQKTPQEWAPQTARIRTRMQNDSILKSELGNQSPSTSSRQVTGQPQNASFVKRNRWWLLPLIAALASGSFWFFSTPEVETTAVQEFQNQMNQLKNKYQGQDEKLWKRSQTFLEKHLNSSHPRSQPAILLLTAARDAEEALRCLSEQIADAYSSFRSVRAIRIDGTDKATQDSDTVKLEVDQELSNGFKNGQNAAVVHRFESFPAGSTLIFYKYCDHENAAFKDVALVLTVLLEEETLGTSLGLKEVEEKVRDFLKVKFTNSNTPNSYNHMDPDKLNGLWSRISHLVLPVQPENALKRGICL

[20] = target: Alpha-bungarotoxin (Bungarus multicinctus) (UniProt P60615); test: alpha-bungarotoxin binders on microarray, profiling panel, artefact control for SMM control protein annotation, biochemical, small-molecule microarray, Alexa647 label, 635/667 nm fluorescence (AID 1117); details: alpha-BTX-A647 binding fluorescence, higher = more signal
Sequence of Alpha-bungarotoxin (Bungarus multicinctus) (P60615 whole entry, looked up): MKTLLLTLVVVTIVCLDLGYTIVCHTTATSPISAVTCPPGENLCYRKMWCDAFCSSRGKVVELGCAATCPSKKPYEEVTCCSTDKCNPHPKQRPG

SMILES | composite z-score [1] | composite z-score [2] | composite z-score [3] | z-score [4] | composite z-score [5] | composite z-score [6] | composite z-score [7] | composite z-score [8] | composite z-score [9] | composite z-score [10] | composite z-score [11] | z-score [12] | composite z-score [13] | composite z-score [14] | composite z-score [15] | composite z-score [16] | composite z-score [17] | composite z-score [18] | composite z-score [19] | composite z-score [20]
COCC(=C=CC[C@H](O)c1cccc(OCCO)c1)CCO | 0.34 | -0.0405 | -0.101 | 0.105 (inactive) | 0.569 | -0.218 | -0.0436 | 0.688 | 0.0241 | 0.177 | 1.02 | -0.119 | 0.0075 | -0.488 | -0.487 | -0.127 | -0.156 | 0.0395 | -0.0815 | -0.113
COC(=O)[C@@]1(Cc2ccc(F)cc2)[C@H]2c3cc(C(=O)N(C)C)n(Cc4ccc(C)o4)c3C[C@H]2CN1C(=O)c1ccccc1 | 1.29 | 2.05 | 0.495 | -1.6 (inactive) | 0.152 | 0.102 | -1.87 | -1.13 | -1.39 | 1.07 | -0.0043 | -0.8 | -1.14 | 1.81 | -0.969 | 0.749 | 1.85 | 3.48 | 5.2 | -1.73
COCCOC(=O)N1C(=O)[C@@]2(c3cc(C#CC4(O)CCCCCC4)ccc31)[C@H](c1ccccc1OCCO)N1[C@H](c3ccccc3)[C@H](c3ccccc3)OC(=O)[C@H]1[C@@H]2C(=O)N1CCc2cc(OC)c(OC)cc2C1 | 1.09 | 0.0591 | 0.179 | 0.202 (inactive) | 0.99 | 0.929 | 0.345 | 0.528 | 0.0815 | -0.0614 | 1.43 | -2.42 | 0.21 | 1.26 | 0.57 | -0.0704 | -0.0289 | 0.268 | 1.24 | 1.97
CC(=O)n1cc(C(O)C2C=CC3C(=O)NC(=O)C3N2Nc2ccccn2)c2ccccc21 (stereo not given) | 0.452 | -0.0908 | 0.0413 | 2.28 (inactive) | 0.168 | 0.0973 | 0.523 | 0.225 | 0.339 | 0.709 | -0.0484 | -0.75 | 0.0729 | -0.2 | -0.36 | -0.124 | -0.138 | -0.0615 | -0.19 | 0.751
COc1ccc([Si](C)(C)[C@H]2[C@H](CC(=O)N3CCC[C@H]3CO)O[C@@]3(C(=O)N(Cc4cccc(N5CCOC5=O)c4)c4ccccc43)[C@@H]2C)cc1 | 0.927 | -0.195 | -0.425 | -0.298 (inactive) | 0.578 | 0.712 | 0.909 | 1.3 | 0.437 | 1.11 | 1.23 | -2.44 | 1.05 | -0.133 | -0.834 | -0.124 | -0.0553 | 0.0258 | 0.368 | 1.58
C=C(CCCC)/C(=C/C[C@@H](OC(C)=O)c1ccccc1OCCO)c1cc(C(=O)OC)ccc1OC | 0.175 | -0.211 | -0.271 | -0.5 (inactive) | -0.104 | 0.098 | -0.657 | -0.458 | -0.149 | 0.864 | 0.129 | -2.13 | -0.346 | -0.421 | -0.798 | -0.124 | -0.0769 | 0.0459 | -0.107 | 1.15
CO[C@H]1O[C@H](CO)[C@@H](OC(=O)Nc2ccccc2-c2ccccc2)[C@H](OC(=O)Nc2ccccc2-c2ccccc2)[C@@H]1OC(=O)Nc1ccccc1-c1ccccc1 | 1.63 | 0.408 | 0.625 | 0.389 (inactive) | 1.43 | 1.12 | -0.168 | 1.03 | 0.208 | 0.0923 | 0.538 | -1.77 | 0.292 | 1.74 | 0.459 | -0.0196 | -0.0769 | 0.799 | 0.146 | 0.818
COCCCNC(=O)[C@@H]1c2ccccc2C(=O)N(Cc2ccccc2OC)[C@H]1c1ccc(CO)cc1 | 0.342 | -0.257 | 0.287 | -1.06 (inactive) | 0.621 | -0.177 | 0.238 | 0.403 | 0.56 | 0.344 | 0.889 | -1.96 | -0.0144 | 0.349 | 0.392 | 0.0279 | -0.0035 | -0.136 | 1.62 | 0.117
O=C1[C@H]2C=C(Br)[C@H](C[C@@H]2OCCCCCCO)[C@@]12CO2 | 1.21 | -0.142 | -0.0272 | 0.428 (inactive) | -0.117 | -0.363 | -0.0491 | -0.154 | -0.0712 | 1.61 | -1.01 | -3.2 | -0.057 | -0.714 | -1.44 | -0.006 | -0.106 | -0.234 | 0.0589 | -1.17
O=C(O)[C@@]1(CCS(=O)(=O)c2ccccc2)N=C(c2ccc(OCCCO)cc2)O[C@H]1c1ccccc1 | 0.729 | 0.737 | 0.905 | -0.123 (inactive) | -0.678 | -0.123 | -0.264 | 0.215 | -1.05 | 0.658 | 1.32 | -0.124 | -0.665 | 2.47 | 0.967 | -0.0084 | 0.0639 | 1.1 | 1.08 | 0.524
O=C(NCc1ccccc1)[C@@H]1c2ccccc2C(=O)N(C2Cc3ccccc3C2)[C@H]1c1ccc(CO)cc1 | 0.81 | 0.689 | 1.01 | -0.0178 (inactive) | 0.732 | 0.737 | -0.318 | 0.475 | 0.0698 | 0.344 | -0.146 | -0.51 | -0.322 | 0.158 | 0.229 | -0.101 | 0.194 | 1.13 | 0.628 | 1.22
[N-]=[N+]=Nc1ccccc1C[C@]1(C(=O)NCc2ccccc2)N=C(c2ccc(OCCCO)cc2)O[C@H]1c1ccccc1N=[N+]=[N-] | 1.04 | 0.236 | 0.778 | 0.716 (inactive) | 1.31 | 0.34 | 0.291 | 0.646 | -0.245 | 1.11 | 1.42 | -2.34 | -0.366 | 1.99 | 0.177 | 0.164 | 0.149 | -0.237 | 1.02 | 1.48

From PubChem BioAssay
